Assay [1] can be described thus: NCI Yeast Anticancer Drug Screen. Data for the rad50 strain (AID 155).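 Also: 0% = growth of vehicle-only cultures of the same strain.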 The following applies: S. cerevisiae rad50 strain growth inhibition, active compounds read high. Put shortly: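 Compounds were tested on a yeast strain with an engineered DNA damage repair alteration; the reported value is growth inhibition normalised to vehicle treatment.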
A short description of assay [2]: NCI Yeast Anticancer Drug Screen. Data for the mec2-1 strain (AID 157). The settings on record: S. cerevisiae mec2-1 strain, active compounds read high. In short, it runs like this:
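Mutant yeast (mec2-1) grown with compound; growth inhibition relative to vehicle control reported.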

The nature of assay [3]: NCI Yeast Anticancer Drug Screen. Data for the sgs1 mgt1 strain (AID 161).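 Also: 0% = growth of cultures given vehicle only.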 The settings on record: S. cerevisiae sgs1 mgt1 strain, active compounds read high. Put shortly: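 This yeast growth screen uses a strain with defined DNA-repair lesions; compound-treated growth is compared with vehicle-treated growth.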
The nature of assay [4]: NCI Yeast Anticancer Drug Screen. Data for the cln2 rad14 strain (AID 165).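 Also: 0% = growth equal to vehicle treated cultures.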 The settings on record: S. cerevisiae cln2 rad14 strain, active compounds read high. In short, it runs like this: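 Readout is yeast growth inhibition versus vehicle-treated controls, using a strain with cln2 and rad14 alterations exposed to compound.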
Assay [5] is described as follows: NCI Yeast Anticancer Drug Screen. Data for the bub3 strain (AID 167). The settings on record: S. cerevisiae bub3 mutant strain, active compounds read high. In short, it runs like this: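 Growth of a checkpoint-deficient yeast mutant is measured after compound exposure. Values represent inhibition relative to vehicle.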
Assay [6] is described as follows: NCI Yeast Anticancer Drug Screen. Data for the mlh1 rad18 strain (AID 175). The following applies: S. cerevisiae mlh1 rad18 strain growth inhibition, active compounds read high. In short, it runs like this:
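Genetically defined yeast (DNA repair-deficient) exposed to compounds; growth inhibition determined relative to vehicle.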

Where [7] appears, read: at 5.0 µM (retest, dose inferred, filed as 0.5).
Where [8] appears, read: at 50.0 µM (retest, dose inferred, filed as 5.0).

Each structure is given as a SMILES string. The panel holds about 79,000 compounds, 15% with a hit somewhere; the sample as a whole holds those more often. Values without a mark were called inactive. Active and inactive are the calls of the source. Rule as the data show it: active = growth inhibition above about 70%; inactive = the rest.

As to `CN1C/C(=C\c2ccc(Cl)cc2)C(=O)/C(=C/c2ccc(Cl)cc2)C1`, the growth inhibition in assay [1] (setting [7]) was 78% (active); in assay [1] (setting [8]), 98% (active); in assay [1] (at 50.0 µM), 87.2% (active); in assay [2] (setting [7]), 73% (active); in assay [2] (setting [8]) it was 99% (active); in assay [2] (at 50.0 µM) it was 88.5% (active). In addition, the growth inhibition in assay [3] (setting [7]) is 79% (active); in assay [3] (setting [8]), 99% (active); in assay [3] (at 50.0 µM) it was 91% (active); in assay [4] (setting [7]), 78% (active); in assay [4] (setting [8]), 97% (active); in assay [4] (at 50.0 µM), 88% (active). For the same compound, the growth inhibition in assay [5] (setting [7]) was 84% (active); in assay [5] (setting [8]), 97% (active); in assay [5] (at 50.0 µM), 87.8% (active); in assay [6] (setting [7]), 83% (active); in assay [6] (setting [8]), 98% (active); in assay [6] (at 50.0 µM), 85.2% (active).
Take `Cc1cc([N+](=O)[O-])cc(C)[n+]1[O-]`: the growth inhibition in assay [1] (setting [7]) is 13%; in assay [1] (setting [8]), 67%; in assay [1] (at 50.0 µM), 82.5% (active); in assay [2] (setting [7]), 0%; in assay [2] (setting [8]), 12%; in assay [2] (at 50.0 µM), 50.1%. Moreover, the growth inhibition in assay [3] (setting [7]) was 17%; in assay [3] (setting [8]) it was 80% (active); in assay [3] (at 50.0 µM) it was 91.2% (active); in assay [4] (setting [7]), 3%; in assay [4] (setting [8]), 53%; in assay [4] (at 50.0 µM), 44.8%. Further, the growth inhibition in assay [5] (setting [7]) was 0%; in assay [5] (setting [8]), -14%; in assay [5] (at 50.0 µM), 6.55%; in assay [6] (setting [7]), 20%; in assay [6] (setting [8]), 60%; in assay [6] (at 50.0 µM), 84.2% (active).
With `O=[N+]([O-])c1cc(NC(=S)SCc2ccccc2)ccc1Cl`, the growth inhibition is 92% (active) in assay [1] (setting [7]); 98% (active) in assay [1] (setting [8]); 98.8% (active) in assay [1] (at 50.0 µM); 74% (active) in assay [2] (setting [7]); 99% (active) in assay [2] (setting [8]); 99.3% (active) in assay [2] (at 50.0 µM). Moreover, the growth inhibition in assay [3] (setting [7]) was 92% (active); in assay [3] (setting [8]) it was 99% (active); in assay [3] (at 50.0 µM), 99.2% (active); in assay [4] (setting [7]) it was 29%; in assay [4] (setting [8]) it was 97% (active); in assay [4] (at 50.0 µM), 99.1% (active). Besides, the growth inhibition in assay [5] (setting [7]) is 8%; in assay [5] (setting [8]), 97% (active); in assay [5] (at 50.0 µM) it was 99.2% (active); in assay [6] (setting [7]), 91% (active); in assay [6] (setting [8]), 99% (active); in assay [6] (at 50.0 µM), 99.2% (active).
With `Cc1ccc2ccc3ccc(C)nc3c2n1`, the growth inhibition is 94% (active) in assay [1] (setting [7]); 93% (active) in assay [1] (setting [8]); 95.1% (active) in assay [1] (at 50.0 µM); 92% (active) in assay [2] (setting [7]); 94% (active) in assay [2] (setting [8]); 96.3% (active) in assay [2] (at 50.0 µM). Also, the growth inhibition in assay [3] (setting [7]) is 93% (active); in assay [3] (setting [8]) it was 96% (active); in assay [3] (at 50.0 µM), 96.5% (active); in assay [4] (setting [7]), 91% (active); in assay [4] (setting [8]) it was 89% (active); in assay [4] (at 50.0 µM), 94.3% (active). Besides, the growth inhibition in assay [5] (setting [7]) is 96% (active); in assay [5] (setting [8]), 94% (active); in assay [5] (at 50.0 µM) it was 97% (active); in assay [6] (setting [7]), 94% (active); in assay [6] (setting [8]), 94% (active); in assay [6] (at 50.0 µM), 95.8% (active).
`CN1C(Cl)=NS(=O)(=O)c2ccccc21`: the growth inhibition in assay [1] (setting [7]) is 18%; in assay [1] (setting [8]), 22%; in assay [1] (at 50.0 µM), -23%; in assay [2] (setting [7]) it was 14%; in assay [2] (setting [8]) it was 19%; in assay [2] (at 50.0 µM), -5.6%. The growth inhibition in assay [3] (setting [7]) is 9%; in assay [3] (setting [8]) it was 18%; in assay [3] (at 50.0 µM), -12.4%; in assay [4] (setting [7]), 20%; in assay [4] (setting [8]), 20%; in assay [4] (at 50.0 µM) it was -1.3%. The growth inhibition in assay [5] (setting [7]) was 15%; in assay [5] (setting [8]), 11%; in assay [5] (at 50.0 µM) it was 6.35%; in assay [6] (setting [7]) it was 15%; in assay [6] (setting [8]) it was 25%; in assay [6] (at 50.0 µM) it was 8.95%.
For `COC(=O)C12CCC(C)(C)CC1C1=CCC3C4(C)CC(O)C(O)C(C)(C(=O)OC)C4CCC3(C)C1(CO)CC2` (configuration not stated), the growth inhibition was 30% in assay [1] (setting [7]); 97% (active) in assay [1] (setting [8]); 91.5% (active) in assay [1] (at 50.0 µM); 30% in assay [2] (setting [7]); 99% (active) in assay [2] (setting [8]); 91.7% (active) in assay [2] (at 50.0 µM). In addition, the growth inhibition was 15% in assay [3] (setting [7]); 99% (active) in assay [3] (setting [8]); 91.8% (active) in assay [3] (at 50.0 µM); 39% in assay [4] (setting [7]); 99% (active) in assay [4] (setting [8]); 91.4% (active) in assay [4] (at 50.0 µM). For the same compound, the growth inhibition in assay [5] (setting [7]) was 26%; in assay [5] (setting [8]) it was 99% (active); in assay [5] (at 50.0 µM), 88.8% (active); in assay [6] (setting [7]), 31%; in assay [6] (setting [8]), 98% (active); in assay [6] (at 50.0 µM), 85.8% (active).
As to `CN(CCCN(CCO)CCO)C1CC(C)(C)N(O)C(C)(C)C1`, the growth inhibition was 16% in assay [1] (setting [7]); -4% in assay [1] (setting [8]); -4.5% in assay [1] (at 50.0 µM); -1% in assay [2] (setting [7]); 3% in assay [2] (setting [8]); -9.7% in assay [2] (at 50.0 µM). Moreover, the growth inhibition in assay [3] (setting [7]) was 7%; in assay [3] (setting [8]), 10%; in assay [3] (at 50.0 µM), -3.5%; in assay [4] (setting [7]), -2%; in assay [4] (setting [8]), 5%; in assay [4] (at 50.0 µM), 14.7%. The growth inhibition was -3% in assay [5] (setting [7]); 2% in assay [5] (setting [8]); -8.9% in assay [5] (at 50.0 µM); 1% in assay [6] (setting [7]); 9% in assay [6] (setting [8]); 7.2% in assay [6] (at 50.0 µM).
With `BrCc1ccc([Si](c2ccccc2)(c2ccccc2)c2ccc(CBr)cc2)cc1`, the growth inhibition in assay [1] (setting [7]) was -3%; in assay [1] (setting [8]), -16%; in assay [1] (at 50.0 µM), 48.1%; in assay [2] (setting [7]) it was 14%; in assay [2] (setting [8]), 8%; in assay [2] (at 50.0 µM), 20.1%. Also, the growth inhibition in assay [3] (setting [7]) was -15%; in assay [3] (setting [8]) it was -18%; in assay [3] (at 50.0 µM), 53%; in assay [4] (setting [7]) it was -1%; in assay [4] (setting [8]), -25%; in assay [4] (at 50.0 µM) it was 78.5% (active). The growth inhibition in assay [5] (setting [7]) was -2%; in assay [5] (setting [8]), -15%; in assay [5] (at 50.0 µM) it was 10.5%; in assay [6] (setting [7]), 3%; in assay [6] (setting [8]), -30%; in assay [6] (at 50.0 µM), 53.5%.
With `CC1=C(C)C1[N+](=O)[O-]`, the growth inhibition was 45% in assay [1] (setting [7]); 94% (active) in assay [1] (setting [8]); 78% (active) in assay [1] (at 50.0 µM); 35% in assay [2] (setting [7]); 97% (active) in assay [2] (setting [8]); 79.8% (active) in assay [2] (at 50.0 µM). In addition, the growth inhibition in assay [3] (setting [7]) was 44%; in assay [3] (setting [8]), 98% (active); in assay [3] (at 50.0 µM), 69%; in assay [4] (setting [7]), 25%; in assay [4] (setting [8]), 68%; in assay [4] (at 50.0 µM), 24.4%. The growth inhibition in assay [5] (setting [7]) was 49%; in assay [5] (setting [8]), 97% (active); in assay [5] (at 50.0 µM), 65.7%; in assay [6] (setting [7]), 64%; in assay [6] (setting [8]), 95% (active); in assay [6] (at 50.0 µM), 62.9%.

For the origin of these results see PubChem BioAssay (NCI).
